From PubChem BioAssay
Hits are enriched below; roughly 19% of the tested compounds scored in any of these assays.
IL-1B inflam inh – inflammasome signaling inhibition, IL-1 beta readout; activity change, % at 57.5 µM; THP-1 LPS/ATP IL-1B secretion, AlphaLISA, 16 h; stronger effect = lower value; 360,000 tested, 4.7% active; in the data active = activity change below about -50%; inconclusive = mostly about -30% to -49%
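Secreted IL-1B measured by AlphaLISA bead assay after 16 h compound exposure of THP-1 cells; compounds (final up to 57.5 uM) added 1 h before LPS (250 ng/mL) and ATP (1.25 mM) stimulation; lower signal means less secretion.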
HT1080-NT tox – kills 2HG-producing HT-1080-NT fibrosarcoma cells; HT-1080-NT fibrosarcoma viability, CellTiter-Glo ATP luminescence, 48 h; Potency, µM (top dose mostly 46.1 µM), without a hit: at the top dose activity, negative = less viability, usual class: cytotoxic; 360,000 tested, 1.6% active; AID 686970;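 note: NT is the 2HG producing partner of a matched IDH1 knockdown line; potency is the fitted concentration of half-maximal effect; 0% = DMSO-treated cells and -100% = media-only wells without cells; nearly all actives have a fitted effect of over 55% in size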
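750 cells/well, RPMI + 5% FBS; 2 h settle, compound pin-transfer, 48 h at 37 degrees C. CellTiter-Glo 10 min RT, luminescence. Normalized to DMSO and media-only wells.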
HT1080 IDH1KD tx – toxicity to HT-1080 IDH1 knockdown cells (counter line) | 360,000 tested, 2% active | AID 686971 | Potency, µM (titrated, usually from 46.1 µM), inactives show at the highest dose activity, negative = toxicity, most hits filed as cytotoxic | HT-1080 IDH1 knockdown viability, ATP luminescence, 48 h;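 note: potency is the fitted concentration of half-maximal effect; 0% = DMSO wells and -100% = cell-free medium wells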
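IDH1KD HT-1080 cells, 750/well, RPMI + 5% FBS; compound pinned after 2 h settling; 48 h, 37 °C; CellTiter-Glo luminescence; % activity normalised to DMSO and no-cell wells; curves fitted, classed by r2 and efficacy.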
DT40 TDP1 CPT – growth inhibition of DT40 Tdp1-/-;hTDP1 cells with camptothecin (screen for TDP1 inhibitors) | chicken DT40 Tdp1-/-;hTDP1 cells + 20 nM CPT, ATP luminescence, 48 h | Potency, µM (top dose mostly 46.2 µM), for inactives: top-dose activity change, negative = growth inhibition, hits mostly inhibitors | 420,000 tested, 12% active | AID 686979; note: potency is the fitted concentration of half-maximal effect; nearly all actives have a fitted effect of over 55% in size
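Cell growth measured by CellTiter-Glo luminescence after a minimum 48 h, 37 C compound exposure with 20 nM CPT in Tdp1-knockout DT40 cells stably expressing hTDP1, seeded 400/well; qHTS titration format.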
TDP1 cell noCPT – qHTS for Inhibitors of human tyrosyl-DNA phosphodiesterase 1 (TDP1): qHTS in cells in absence of CPT | DT40 Tdp1-/- hTDP1 cells, no CPT, ATP luminescence, 48 h | Potency, µM (doses to about 46.2 µM), without a hit: at the highest dose activity change, negative = growth inhibition, hits mostly inhibitors | 420,000 tested, 15% active | AID 686978, 2013; note: potency is the fitted concentration of half-maximal effect; nearly all actives have a fitted effect of over 55% in size
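Cells were dispensed at 400 per well, compounds added by pin tool, plates incubated ≥48 hr at 37 °C, then CellTiter-Glo added for 30 min at room temperature before luminescence reading. Line: DT40 Tdp1-/- complemented with hTDP1; camptothecin omitted.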
* marks the source's active call; other numbers are inactive results; ? = inconclusive; · = not tested or not shown; [ ] = remark or other dose. Unless noted, calls come from the whole dose curve; as a rule, active = well fitted curve in the direction sought with a large enough effect; inconclusive = small, poorly fitted or top-dose-only effect, or another doubt; inactive = no such curve, though single readings can be large; an effect the other way counts as inactive or inconclusive. Unless noted, % is set by controls: 0 for no effect and ±100 for the full control effect.

SMILES	IL-1B inflam inh	HT1080-NT tox	HT1080 IDH1KD tx	DT40 TDP1 CPT	TDP1 cell noCPT
CC1=NN(c2cccc(C(=O)O)c2)C(=O)/C1=C\C=C/c1ccccc1	-103*	?	?	0.58µM*	1.3µM*
CCN1CCN(CC(=O)Nc2ccc(C)cc2C)C(=O)C1=O	11	20%	6%	13%	-13%
O=C(NCc1ccccc1)c1onc(CSc2ccc(F)cc2)c1C(=O)NCc1ccccc1	-8	-7%	6%	18µM*	?
COC(=O)C(C(=O)OC)c1cc2c(cc1CNS(=O)(=O)c1ccc(C)cc1)OCO2	-1	1%	-10%	-12%	5%
CC1(C)CC(=O)c2cc(C(=O)Nc3cccc4ccccc34)c(=O)[nH]c2C1	·	·	·	?	16µM*
COc1ccccc1OCC(=O)NCc1ccco1	13	0%	0%	-21%	-3%
O=C(NCCN1CCCC1)c1cccc(Cl)c1	42	?	18%	20%	-5%
O=C(O)CCCC(=O)Nc1ccn(-c2ccccc2)n1	47	-1%	-4%	18µM*	?
O=c1[nH]c2cc3ccccc3cc2nc1-c1nnnn1Cc1ccccc1	43	4%	-3%	?	23µM*
CC1=CC(C)C2(COC(=O)Nc3ccccc3)COC(C)C1C2C (configuration not stated)	0	1%	-3%	2%	?
COC(=O)c1cc2sccc2n1Cc1nc(-c2cccc(Br)c2)oc1C	·	·	·	-16%	-13%
Cc1cccc(NC(=O)N2C3CCCC2CC(NC(=O)C2CC2)C3)c1 (configuration not stated)	-13	3%	-1%	4%	-8%
COc1cc(-c2cc(C)c3c(OC)ccc(OC)c3n2)cc2c1OCCN(C(=O)CCn1ccc(C)n1)C2	·	·	·	13%[9.04 µM]	?
COc1ccc(OCc2cc(/C=N\NC(=O)c3ccccc3)ccc2OC)cc1	42	6.5µM*	9.2µM*	4.6µM*	5.2µM*
CSc1nc(SCC(=O)NCc2ccco2)c2c3c(sc2n1)CN(C)CC3	-11	1%	17%	-2%	1%
CN(C)C(CNc1ncnc2sccc12)c1ccccc1 (configuration not stated)	12	-2%	0%	-24%	?
COC(=O)C[C@H]1c2cc(C(F)(F)F)ccc2S(=O)(=O)N1c1ccc(N(C)C)cc1	41	0%	1%	13µM*	10µM*
COc1ccccc1Nc1nc2c(S(=O)(=O)c3ccc(C(C)C)cc3)nnn2c2ccsc12	·	·	·	-4%	-5%
Cc1oc(-c2ccc(Cl)cc2)nc1CN1CCCC(C(=O)NCCCN2CCCC2=O)C1 (configuration not stated)	-10	-7%	-20%	8.2µM*	8.2µM*
CC[C@@H]1CC=C[C@H]2[C@H]1C(=O)N(Cc1ccccc1)[C@H]2c1ccc(C(F)(F)F)cc1	38	-12%	-19%	15µM*	?
COc1cccc(-c2cc(=O)c3cc(NC(C)=O)ccc3[nH]2)c1	59	-8%	?	?	16µM*
CCCCCC(=O)N1CC2(CC(c3cccc(NC(=O)CC)c3)=NO2)C[C@H]1C(N)=O (some centres not stated)	15	13%	13%	10%	19%
C/C(=N\Nc1ccc(S(N)(=O)=O)cc1[N+](=O)[O-])c1ccc2c(c1)OCO2	37	?	?	-28%	15µM*
CCN(CC)C(=O)C1CC(=O)N(c2ccc(F)c(Cl)c2)C1 (configuration not stated)	-19	1%	-3%	-2%	-14%
CCCn1c(N)c(C(=O)CSc2nnc(-c3cccs3)n2C2CC2)c(=O)[nH]c1=O	-12	-12%	-3%	-8%	-9%
